Measured values reported in PubChem BioAssay (NCATS).
Records with an inconclusive call do not appear. A number with no mark means an inactive call. Active and inactive are the calls of the source. The call rests on the fitted dose curve; in most records, active means well fitted inhibition curve with a large enough effect; inconclusive means small, poorly fitted or top-dose-only effect, or effect the other way; inactive means flat fitted curve, though single readings scatter.

biological target: ATPase family AAA domain-containing protein 5 (Homo sapiens) (UniProt Q96QE3); experiment: Validation screen for small molecules that inhibit ELG1-dependent DNA repair in human embryonic kidney (HEK293T) cells expressing luciferase-tagged ELG1 (AID 493107); details: HEK293T ELG1-luciferase level, luminescence, 5-fluorouridine co-treatment, 16 h; series mostly up to 46.1 µM; activity change, negative = decrease: at the top concentration; further: nearly all actives have a fitted effect of over 70% in size;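 on activity change, negative = decrease: inhibitors lower the ELG1-luciferase luminescence signal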
Sequence (Q96QE3 whole entry, looked up, the tested form may be a part): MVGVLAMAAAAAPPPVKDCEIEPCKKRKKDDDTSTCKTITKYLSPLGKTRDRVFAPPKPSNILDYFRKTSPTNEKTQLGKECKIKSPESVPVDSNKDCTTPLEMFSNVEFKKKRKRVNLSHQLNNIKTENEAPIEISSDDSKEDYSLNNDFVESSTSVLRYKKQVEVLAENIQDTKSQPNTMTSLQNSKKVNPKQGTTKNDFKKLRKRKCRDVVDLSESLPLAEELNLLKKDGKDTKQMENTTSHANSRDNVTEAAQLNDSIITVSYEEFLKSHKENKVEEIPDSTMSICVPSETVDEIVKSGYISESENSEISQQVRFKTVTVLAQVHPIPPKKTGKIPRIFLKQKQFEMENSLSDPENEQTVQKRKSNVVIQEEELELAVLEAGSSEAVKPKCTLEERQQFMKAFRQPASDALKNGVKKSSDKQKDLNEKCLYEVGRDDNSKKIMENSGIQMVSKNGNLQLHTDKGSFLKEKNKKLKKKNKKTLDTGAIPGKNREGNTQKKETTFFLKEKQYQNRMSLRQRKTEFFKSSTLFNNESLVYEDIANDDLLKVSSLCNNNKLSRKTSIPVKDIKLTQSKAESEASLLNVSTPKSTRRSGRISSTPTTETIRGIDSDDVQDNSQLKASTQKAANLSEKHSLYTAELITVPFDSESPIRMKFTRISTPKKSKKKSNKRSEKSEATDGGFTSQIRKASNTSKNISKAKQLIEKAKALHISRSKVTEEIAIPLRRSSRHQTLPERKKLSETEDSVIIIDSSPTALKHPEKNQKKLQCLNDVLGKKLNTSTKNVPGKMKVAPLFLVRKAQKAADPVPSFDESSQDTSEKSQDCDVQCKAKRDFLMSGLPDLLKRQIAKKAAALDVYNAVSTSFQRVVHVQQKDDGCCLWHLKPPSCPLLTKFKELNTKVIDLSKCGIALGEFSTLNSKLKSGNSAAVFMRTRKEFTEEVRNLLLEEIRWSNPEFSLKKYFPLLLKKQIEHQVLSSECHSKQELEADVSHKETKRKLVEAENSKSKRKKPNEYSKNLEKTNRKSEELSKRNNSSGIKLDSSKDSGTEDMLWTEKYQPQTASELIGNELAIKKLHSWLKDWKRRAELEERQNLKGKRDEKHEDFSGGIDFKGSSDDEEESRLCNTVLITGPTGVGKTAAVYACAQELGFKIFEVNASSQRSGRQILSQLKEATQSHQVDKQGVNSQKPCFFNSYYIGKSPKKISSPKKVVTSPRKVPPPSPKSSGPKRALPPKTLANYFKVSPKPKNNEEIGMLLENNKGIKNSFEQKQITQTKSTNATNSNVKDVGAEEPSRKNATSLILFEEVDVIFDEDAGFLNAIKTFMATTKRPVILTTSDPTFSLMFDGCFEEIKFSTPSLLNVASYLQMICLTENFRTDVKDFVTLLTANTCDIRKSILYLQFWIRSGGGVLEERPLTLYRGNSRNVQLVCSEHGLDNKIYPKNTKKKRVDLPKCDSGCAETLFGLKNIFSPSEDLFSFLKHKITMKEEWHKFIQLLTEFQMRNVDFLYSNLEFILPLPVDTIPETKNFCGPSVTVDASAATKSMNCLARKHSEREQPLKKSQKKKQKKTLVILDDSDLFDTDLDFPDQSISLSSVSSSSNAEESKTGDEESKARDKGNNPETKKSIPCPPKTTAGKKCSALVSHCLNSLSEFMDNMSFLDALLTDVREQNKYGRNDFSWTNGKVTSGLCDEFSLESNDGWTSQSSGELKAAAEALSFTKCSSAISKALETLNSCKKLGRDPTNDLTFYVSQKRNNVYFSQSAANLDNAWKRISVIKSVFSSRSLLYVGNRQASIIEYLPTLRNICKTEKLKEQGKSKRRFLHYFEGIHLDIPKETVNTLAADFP
From the text: NIH Molecular Libraries Probe Production Network [MLPCN]
NIH Chemical Genomics Center [NCGC]
Assay Provider: Kyungjae Myung, NHGRI, NIH
Keywords: MLPCN, qHTS, NCGC, genotoxicity, cancer
Cancer cells divide rapidly compared to normal cells in the body. During cell division, cancer cells need to duplicate their genome by DNA replication. The failure of genome duplication leads to cancer cells' death. Therefore, inhibitors of DNA replication could specifically kill cancer cells. Based on this concept, many chemotherapeutic agents were developed and have been used to treat cancer patients. However, there are a limited number of agents available in the clinical setting, and some of those that do exist have low efficacy and severe side effects. Therefore, if we can find the compounds that effectively block DNA replication either by directly damaging DNA or by inhibiting other cellular mechanisms, the options for cancer treatment will be broadened. With this in mind, we developed a quantitative high-throughput ELG1-luciferase reporter gene assay. Small molecules that specifically block ELG1 function in response to DNA damage can be identified by monitoring the suppression of luciferase activity. Since ELG1 defines a pathway for repairing DNA damage, agents blocking ELG1 function can be used to sensitize cancer cells to chemotherapeutic agents whose mechanism of action involves the induction of DNA damage.
For genotoxicity screening, 2,000 cells in 4 uL/well were dispensed into white, solid-bottom 1536-well plates using a solenoid-based dispenser. Following transfer of 1 uL 5-Fluorouridine and 23 nL compound or DMSO vehicle by a pin tool, the plates were incubated 16 hr at 37 °C and 5% CO2. 5 ul ONE-Glo (Promega) was then added to each plate and following a 30 min incubation at room temperature, luciferase activity was quantified on a ViewLux CCD-based plate reader.
On the % scale 0 is the no-effect control and ±100 the full control effect; potency means the concentration at half of the fitted maximal effect.

| Structure (SMILES) | activity change, negative = decrease [%] | Potency |
| --- | --- | --- |
| O=C(O)c1cc2cc(Cc3cccnc3)ccc2o1 | 6.65 | – |
| CNCCC(Oc1ccccc1C)c1ccccc1 (configuration not stated) | 3.95 | – |
| CN1C2CCC1CC(OC(=O)c1c[nH]c3ccccc13)C2 (configuration not stated) | -3.64 | – |
| COc1cc(NS(C)(=O)=O)ccc1Nc1c2ccccc2nc2ccccc12 | – | 14.6 µM (active) |
| CC1(C)CCC(NC(=O)[C@@H](N)CCC(=O)O)CC1 | -8 | – |
| CC(=O)O[C@H]1C[C@@H]2CC[C@@H]3[C@H](CC[C@@]4(C)[C@H]3C[C@H]([N+]3(C)CCCCC3)[C@@H]4OC(C)=O)[C@@]2(C)C[C@@H]1[N+]1(C)CCCCC1 | 6.75 | – |
| C[C@]12CC[C@@H]3c4ccc(O)cc4CC[C@H]3[C@@H]1CC[C@@H]2O | -21.1 | – |
| CCCn1c(=O)[nH]c(=O)c2[nH]cnc21 | 0.43 | – |
| N[C@H](CO)C(=O)O | -5.1 | – |
| CC[C@H](C)C(=O)O[C@H]1CCC=C2C=C[C@H](C)[C@H](CC[C@@H]3C[C@@H](O)CC(=O)O3)[C@H]21 | -3.66 | – |
| CCCC1O[C@@H]2C[C@H]3[C@@H]4CCC5=CC(=O)C=C[C@]5(C)[C@H]4[C@@H](O)C[C@]3(C)[C@]2(C(=O)CO)O1 (some centres not stated) | -5.94 | – |
| C[C@@H]1C(=O)NC2=Nc3cccc(Cl)c3CN21 | 11.5 | – |
| CCC(NC(C)C)C(O)c1ccc(O)c(O)c1 (configuration not stated) | 2.91 | – |
| CC(C)COC(=O)OCN1C(=O)CN(CCN2CC(=O)N(COC(=O)OCC(C)C)C(=O)C2)CC1=O | 4.99 | – |
| COC(=O)[C@H]1[C@H]2C[C@H]3c4[nH]c5ccccc5c4CCN3C[C@H]2CC[C@@H]1O | 8.38 | – |
| Nc1cc(Cl)c(NC2=NCCN2)c(Cl)c1 | -4.03 | – |
| C[N+]1(CCCCC[N+]2(C)CCCC2)CCCC1 | -10.7 | – |
